This is an account of results in PubChem BioAssay.

For assay [1], the target named is Albumin (Bos taurus) (UniProt P02769). Briefly: compounds binding labelled BSA control protein – biochemical, small-molecule microarray, Alexa647 label, 635/667 nm fluorescence, artefact control for SMM control protein annotation, profiling panel (AID 1118).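 Note: score merges 667 nm emission intensity and signal-to-noise per printed compound spot.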 The settings on record: BSA-A647 binding, fluorescence 635 nm, higher = more signal.
Sequence of Albumin (Bos taurus) (P02769 whole entry, looked up): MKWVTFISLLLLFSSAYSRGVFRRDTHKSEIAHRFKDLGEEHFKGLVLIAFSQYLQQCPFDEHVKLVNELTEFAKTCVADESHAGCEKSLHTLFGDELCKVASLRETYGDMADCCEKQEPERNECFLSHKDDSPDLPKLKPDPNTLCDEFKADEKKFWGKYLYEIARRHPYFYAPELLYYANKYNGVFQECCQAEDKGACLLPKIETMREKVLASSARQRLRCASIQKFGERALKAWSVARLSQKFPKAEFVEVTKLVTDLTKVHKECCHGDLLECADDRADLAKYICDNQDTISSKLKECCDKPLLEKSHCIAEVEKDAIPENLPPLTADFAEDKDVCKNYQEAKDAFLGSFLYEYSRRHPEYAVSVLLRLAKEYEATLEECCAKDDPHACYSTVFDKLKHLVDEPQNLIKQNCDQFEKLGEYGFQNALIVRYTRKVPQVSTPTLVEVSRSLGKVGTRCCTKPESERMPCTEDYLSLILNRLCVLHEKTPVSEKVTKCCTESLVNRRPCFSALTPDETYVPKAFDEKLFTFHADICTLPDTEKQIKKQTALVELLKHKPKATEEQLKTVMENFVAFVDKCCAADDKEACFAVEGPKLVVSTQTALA
A short description of assay [2]: probe aXIP binding to arrayed compounds – biochemical, NeuroSMM set, 635/667 nm fluorescence, primary screen (AID 1119).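 Note: probe is the protein aXip251-270 applied at 1 µg/mL to compound-printed slides; binding of probe to printed compounds measured as 667 nm fluorescence plus signal to noise.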 The settings on record: small-molecule microarray, higher = more signal, called active from +8 up or from −8 down.
The nature of assay [3]: probe aNOTCH3 binding on compound microarray – biochemical, small-molecule microarray, 635/667 nm fluorescence, primary screen (AID 1120).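 Note: probe is a biotin-tagged antibody raised against NOTCH3 rather than NOTCH3 protein; score merges spot fluorescence near 667 nm with spot signal to noise.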 The settings on record: higher = more signal.
Assay [4] is described as follows: probe aNOTCH2 binding on compound microarray – biochemical, small-molecule microarray, 635/667 nm fluorescence, primary screen (AID 1121).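 Note: score merges feature fluorescence read at 667 nm with its signal to noise.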 The following applies: higher = more signal.
For assay [5], the target named is Carbonic anhydrase 2 (Homo sapiens) (UniProt P00918). Description: compounds binding carbonic anhydrase 2 – biochemical, small-molecule microarray, Alexa647-labelled CAII, profiling panel (AID 1122). The settings on record: CAII-A647 binding fluorescence, higher = more signal.
A short description of assay [6]: COS7 lysate on small-molecule microarray, probe aHis, 635 nm (AID 1123).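 Note: z-score combines 667nm fluorescence intensity with signal-to-noise per printed compound spot.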 The following applies: COS7 cell lysate, fluorescence, higher = more signal.
Assay [7] in a line: probe aLAP1 signal on lysate-treated microarray – cell lysate, small-molecule microarray, COS7 lysate, primary screen (AID 1124).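 Note: lysate comes from COS7 cells expressing LAP1 and is applied at 0.3 µg/mL; score merges spot fluorescence near 667 nm with signal-to-noise over triplicate slides.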 The following applies: probe aLAP1, fluorescence, higher = more signal.
Assay [8] has as its system Sam68 (KHDRBS1). Briefly: compounds binding KHDRBS1 protein – biochemical, small-molecule microarray, 635 nm fluorescence, primary screen (AID 1125).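 Note: score merges 667 nm channel intensity with signal to noise over triplicate slides.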 The settings on record: higher = more signal.
Assay [9] concerns Chordin-like protein 2 (CHRDL2). Description: compounds binding chordin-like 2 – biochemical, small-molecule microarray, 635 nm fluorescence, primary screen (AID 1126).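 Note: printed compound slides probed with Chrdl2 protein at 4 µg/mL for 1 h at 4 C; score merges 667 nm emission intensity with signal to noise over three replicate slides.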 The settings on record: fluorescence 635 nm, higher = more signal.
Assay [10] addresses Concanavalin-A (Canavalia ensiformis) (UniProt P02866). Description: compounds binding concanavalin A lectin – biochemical, small-molecule microarray, Alexa647 label, 635 nm, artefact control for SMM control protein annotation, primary screen (AID 1127).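 Note: z combines 667 nm emission intensity with signal-to-noise across three replicate slides.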 The settings on record: ConA-A647 binding fluorescence, higher = more signal.

Structures are written as SMILES. Activity calls are given as the source filed them.

Sequence of Concanavalin-A (Canavalia ensiformis) (P02866 whole entry, looked up): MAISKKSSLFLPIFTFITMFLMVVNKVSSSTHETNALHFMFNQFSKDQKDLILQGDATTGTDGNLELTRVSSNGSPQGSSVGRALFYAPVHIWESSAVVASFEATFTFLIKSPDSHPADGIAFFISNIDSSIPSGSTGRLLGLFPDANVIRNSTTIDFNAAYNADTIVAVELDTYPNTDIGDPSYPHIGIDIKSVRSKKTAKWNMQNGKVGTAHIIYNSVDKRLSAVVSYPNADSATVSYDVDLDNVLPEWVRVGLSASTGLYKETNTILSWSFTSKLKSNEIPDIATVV

Regarding `COC(=O)C1=CC(CCCO)=CC(c2cccs2)N(Cc2cccc(OC(F)(F)F)c2)C=C1C(=O)OC` (stereo not given), the composite z-score was determined as 0.935 in [1]; 0.208 in assay [3]; 0.224 in [4]; 0.834 in [5]; 1.93 in assay [6]; 0.718 in [7]. The composite z-score is 1.3 in assay [8], -0.413 in assay [9] and 1.13 in [10]. In addition, in assay [2], the composite Z-score was 0.387 (inactive).
`Cc1ccccc1C(O)C1C=CC2C(=O)NC(=O)C2N1Nc1ccccn1` (stereo not given): the composite z-score in assay [1] was 0.65; in [3] it was -0.15; in assay [4], -0.14; in [5], 0.355; in assay [6] it was 0.78; in assay [7], 0.483. The composite z-score in assay [8] was -0.805; in assay [9], 0.102; in assay [10] it was -0.227. In assay [2], the composite Z-score was 0.497 (inactive).
As to `C=CC[C@@H](OC(=O)Nc1ccc(SC)cc1)c1ccc(O)c(F)c1`, the composite z-score in [1] was -0.102; in [3], -0.0647; in assay [4], -0.114; in assay [5] it was 0.643; in assay [6], 0.527; in assay [7] it was 0.341. Moreover, the results for the composite z-score in [8], in assay [9] and in [10] were 0.152, 0.268 and -0.0538, respectively. The composite Z-score in assay [2] was 0.452 (inactive).
As for `COC(=O)[C@@]1(Cc2ccc(F)cc2)[C@H]2c3cc(C(=O)N(C)C)n(Cc4ccc(OC(F)(F)F)cc4)c3C[C@H]2CN1C(=O)c1ccccc1`, the composite z-score was 0.239 in assay [1]; 0.11 in [3]; -0.078 in assay [4]; 0.0217 in assay [5]; 0.398 in [6]; 0.0642 in assay [7]. For the same molecule, the results for the composite z-score in assay [8], in [9] and in assay [10] were -0.0367, -0.0356 and 0.296, respectively. The composite Z-score in assay [2] is -0.249 (inactive).
In the case of `CCCNC(=O)[C@@]1(C)c2ccccc2C(=O)N(c2ccc(C)cn2)[C@H]1c1ccc(CO)cc1`, the composite z-score in assay [1] was -0.0296; in assay [3], -0.246; in assay [4] it was -0.108; in [5], 0.699; in assay [6], -0.604; in assay [7] it was -0.105. Besides, the composite z-score in [8] was -0.264; in assay [9] it was 0.0286; in [10], -0.283. For the same molecule, the composite Z-score in [2] was 0.164 (inactive).
Turning to `O=C1O[C@H](c2ccccc2)[C@H](c2ccccc2)N2[C@H]1[C@@H](C(=O)O)[C@]1(C(=O)Nc3ccc(C#CCCO)cc31)[C@H]2c1ccccc1OCCO`, the composite z-score in [1] is 0.713; in assay [3] it was -0.19; in [4], -0.124; in [5] it was 0.729; in [6], 0.676; in [7] it was 0.681. In addition, the results for the composite z-score in assay [8], in assay [9] and in [10] were 0.794, -0.579 and 0.991, respectively. In addition, in assay [2], the composite Z-score was -0.308 (inactive).
With `CCN(CC)c1ccc(N2CC=CC34O[C@@H]5/C=C\CCCOC(=O)C5[C@H]3C(=O)N(C(C)CO)[C@@H]4C2=O)cc1` (stereo not given in full), the composite z-score was 0.288 in assay [1]; -0.0647 in assay [3]; -0.0862 in [4]; 0.732 in [5]; 0.121 in assay [6]; 0.248 in assay [7]. Further, the values for the composite z-score in [8], in assay [9] and in assay [10] were 0.11, 0.259 and -0.529, respectively. Also, the composite Z-score in assay [2] is -0.463 (inactive).
For `CCCC=C(CCC)[C@@H](NP(=O)(c1ccccc1)c1ccccc1)c1ccc(-c2ccccc2)cc1`, the composite z-score in assay [1] was 0.91; in [3] it was 0.36; in assay [4], 0.0117; in assay [5], 0.561; in assay [6], 2.52; in assay [7] it was 0.272. Also, the composite z-score in assay [8] was 1.34; in assay [9], -0.465; in [10] it was 1.09. For the same molecule, the composite Z-score in assay [2] was 0.439 (inactive).
Take `C=CCN1Cc2ccccc2[C@@H]2OC(c3ccc(OCCCO)cc3)=N[C@]2(CC=C)C1=O`: the composite z-score in assay [1] was -0.187; in [3] it was 0.43; in assay [4], 0.147; in assay [5] it was 0.544; in assay [6], 3.16; in assay [7], 0.585. In addition, the composite z-score is 1.22 in [8], 1.44 in assay [9] and 1.1 in [10]. In addition, the composite Z-score in assay [2] was 1.79 (inactive).
With `COC(=O)c1c(CC[C@@H](CO)NC(=O)N2CCC[C@H]2Cn2cc(C3(O)CCCCC3)nn2)oc(C(C)=O)c1C(=O)OC`, the composite z-score is 0.844 in assay [1]; -0.0328 in assay [3]; -0.0795 in [4]; 0.707 in [5]; 1.44 in assay [6]; 0.473 in assay [7]. Moreover, the composite z-score was 1.28 in [8], 1.09 in [9] and 1.04 in assay [10]. In assay [2], the composite Z-score is 0.506 (inactive).
With `CCCC#C[Si](O[C@H](CC)c1cn([C@H](C)c2ccccc2)nn1)(C(C)C)C(C)C`, the composite z-score in assay [1] was 0.468; in [3] it was -0.112; in assay [4], -0.0317; in [5], 0.26; in assay [6], 0.47; in assay [7], -0.0249. Also, the composite z-score came to 0.702 in [8], 0.169 in [9] and 0.488 in assay [10]. The composite Z-score in [2] is 0.381 (inactive).
Consider `COc1cc2c(cc1O)C=[N+](Cc1sc3ccccc3c1Cl)CC2`, for which the composite z-score in [1] is 0.606; in [3] it was -0.0546; in [4] it was -0.0658; in [5], 0.742; in assay [6] it was 0.491; in [7] it was 0.361. For the same molecule, the results for the composite z-score in assay [8], in assay [9] and in [10] were -0.291, 0.496 and 0.968, respectively. Moreover, the composite Z-score in assay [2] is 0.0375 (inactive).
For `COC(=O)[C@@]1(Cc2ccc(F)cc2)[C@H]2c3cc(C(=O)N4CCCC4)n(Cc4ccc(C)c(F)c4F)c3C[C@H]2CN1C(=O)c1ccccc1`, the composite z-score in assay [1] is 1.04; in [3], -0.0304; in assay [4] it was 0.219; in assay [5] it was 0.834; in assay [6] it was 0.922; in assay [7] it was 1.14. Further, the composite z-score in assay [8] was -0.451; in assay [9], -0.186; in assay [10], -0.927. The composite Z-score in assay [2] was -0.474 (inactive).
